From PubChem BioAssay AID651558 (National Center for Advancing Translational Sciences (NCATS), 2012) come the findings set out here.

Hit rate of the full screen: of about 1,200 compounds, about 480 (40%) were called active. About 29% were inconclusive and are not listed. This is one part of the list. A number with no mark means an inactive call. Calls follow the shape of the dose curve; as a rule, active = well fitted inhibition curve with a large enough effect; inconclusive = small, poorly fitted or top-dose-only effect; inactive = no such curve, though single readings can be large or run the other way.
% is scaled to controls: 0 for no effect and ±100 for the full control effect; potency is read from the fitted curve at half-maximal effect.

The test is described as follows: qHTS Assay to Find Inhibitors of Chronic Active B-Cell Receptor Signaling: Hit Validation in Primary Screen. Also: nearly all actives have a fitted effect of over 75% in size. Particulars: ABC-DLBCL IkB-luc/CBR ratio luminescence, 4 h; series mostly up to 46.1 µM; activity change, negative = inhibition: at the top concentration. In short, it runs like this: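 Concentration series (3 nM to 46 uM) tested on TMD8 cells induced with doxycycline for 4 h. Filter-corrected green (IkBa fusion) over red (unfused) luciferase signal; Data were normalised to 10 uM MG-132 and untreated cell wells.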
For orientation: Quantitative high-throughput screening tests each substance at several concentrations.
With `COc1cc(-c2noc(C)c2C#Cc2ccsc2)cc(OC)c1OC`, the Potency is 8.2 µM (active).
On the same count and under the same terms, as for `COc1ccc(/C=N/NC(=O)CCn2cnc(-c3ccccc3)c2-c2ccccc2)cc1`, the figure is 2.31 µM (active).
On to `COc1ccc(NC(=O)CSc2nc(N)c(C(=O)Nc3ccc(N(C)C)cc3)s2)cc1`, for which the “activity change, negative = inhibition” value was -13.4%.
On to `C[C@H]1C[C@@H]2[C@H]([C@@H](O)C[C@@]3(C)[C@H]2CC[C@]3(O)C(=O)CO)[C@@]2(C)C=CC(=O)C=C12`, for which the “activity change, negative = inhibition” value is 47.4%.
For `CC1CCC(n2c(=S)[nH]c3ccccc3c2=O)CC1` (configuration not stated), the “activity change, negative = inhibition” value was -10.4%.
Take `COc1ccc(N/C=C/C(=O)c2cc(OC)c(OC)c(OC)c2)cc1`: the Potency was 7.31 µM (active).
For the compound `Cc1ccc(C(=O)c2cc([N+](=O)[O-])ccc2N2CCCCC2)c(C)c1`, the Potency is 1.03 µM (active).
With `CC(C)(C)NNC(=S)Nc1cccc(C(F)(F)F)c1`, the “activity change, negative = inhibition” value is -1.75%.
For `COCCOC(=O)c1[nH]c2c(c1C)C(=O)CC(c1ccccc1)C2` (configuration not stated), the “activity change, negative = inhibition” value was 61.1%.
`CCOc1cc(/C=C2\CN(C)C/C(=C\c3ccc(O)c(OCC)c3)C2=O)ccc1O`: the Potency is 6.51 µM (active).
Turning to `CC(/C=N/NC(=O)c1cc(-c2ccc(Cl)cc2)nc2ccccc12)=C\c1ccco1`, the Potency is 2.91 µM (active).
As for `COc1ccc(NC(=S)NC(=O)/C=C/c2ccco2)cc1`, the “activity change, negative = inhibition” value was -12.3%.
As for `CCOC(=O)c1ccc(NC(=O)Nc2ccon2)cc1`, the Potency was 2.31 µM (active).
With `CCc1ccc(NC(=O)C(C)OC(=O)/C=C/c2ccc(O)c(OC)c2)cc1` (configuration not stated), the Potency is 20.6 µM (active).
For the compound `COc1ccc2c(c1)sc1nc(-c3ccccc3)cn12`, the Potency is 3.26 µM (active).
In the case of `O=C(N/N=C/c1ccccc1)c1[nH]c2ccc(Br)cc2c1-c1ccccc1`, the Potency is 0.517 µM (active).
As for `O=c1cc(-c2cccc(F)c2)[nH]c2ccccc12`, the Potency was 3.66 µM (active).
For `Cc1nc2ncccn2c1-c1csc(Nc2ccc(N(C)C)cc2)n1`, the Potency was 7.31 µM (active).
Regarding `Cc1cc(C)c2ccc(/C=N/O)nc2c1O`, the “activity change, negative = inhibition” value is -9.13%.
For `COc1cccc(CN2c3ccc(Br)cc3C(=O)CS2(=O)=O)c1`, the “activity change, negative = inhibition” value is 6.37%.
On to `COc1ccc(/C=N/NC(=O)COc2ccccc2-c2ccccc2)cc1`, for which the Potency was 2.59 µM (active).
As for `COc1cc(C(=O)N/N=C(\C)c2ccc3c(c2)OCO3)cc(OC)c1OC`, the Potency was 18.4 µM (active).
Regarding `Cc1cc(C)c(S(=O)(=O)Nc2ccc3c4c(cccc24)CC3)c(C)c1`, the Potency was 1.16 µM (active).
In the case of `COc1ccc(OC)c(C2C3=C(COC3=O)Nc3cc4c(cc32)OCO4)c1` (configuration not stated), the Potency was 0.366 µM (active).
On to `Cc1nn(C)cc1CNC(=O)COc1ccc(Cl)cc1Cl`, for which the “activity change, negative = inhibition” value was -20.7%.
In the case of `S=C(Nc1ccccc1Cl)N(Cc1ccccc1)Cc1ccccn1`, the “activity change, negative = inhibition” value was -2.47%.
With `Cc1cc(C(=O)OCC(=O)NCc2ccco2)c(C)n1-c1ccc(F)cc1`, the “activity change, negative = inhibition” value was 38.7%.
Take `CC[C@]1(O)C[C@@H]2CN(CCc3c([nH]c4ccccc34)[C@@](C(=O)OC)(c3cc4c(cc3OC)N(C)[C@H]3[C@@](O)(C(=O)OC)[C@H](OC(C)=O)[C@]5(CC)C=CCN6CC[C@]43[C@@H]65)C2)C1`: the Potency is 0.0461 µM (active).
`O=C(COc1ccc(-c2ccccc2)cc1)N1CCN(S(=O)(=O)Cc2ccccc2)CC1`: the “activity change, negative = inhibition” value was 28%.
With `CCNC(=O)[C@H]1O[C@@H](n2cnc3c(N)nc(NCCc4ccc(CCC(=O)O)cc4)nc32)[C@H](O)[C@@H]1O`, the Potency was 0.0731 µM (active).
In the case of `Cc1nn(CCC(=O)NNC(=S)Nc2ccccc2)c(C)c1Br`, the “activity change, negative = inhibition” value is -4.17%.
Turning to `COc1cccc(C(=O)Nc2ccc3c(cc2=O)[C@@H](NC(C)=O)CCc2cc(OC)c(OC)c(OC)c2-3)c1`, the Potency is 23.1 µM (active).
As to `CCOc1ccc(CCNC(=O)c2cc(=O)[nH]c3ccc(S(=O)(=O)N4CCCCC4C)cc23)cc1OCC` (configuration not stated), the “activity change, negative = inhibition” value was 13.6%.
In the case of `Cc1ccccc1C(=O)Oc1ccc2ccc(O)cc2c1`, the “activity change, negative = inhibition” value was -6.71%.
Consider `Oc1c(CN2CCN(c3ccccc3)CC2)cc(Br)c2cccnc12`, for which the “activity change, negative = inhibition” value was -2.8%.
With `CC(/C=N/NC(=O)c1n[nH]c2c1CCC2)=C\c1ccccc1`, the Potency was 0.58 µM (active).
For the compound `CCC1=Nc2cc(C(=O)NCc3cccnc3)ccc2Sc2ccc(C)cc21`, the Potency is 18.4 µM (active).
As for `CNC(=S)N/N=C(\C)c1ccc(Cl)c(Cl)c1`, the “activity change, negative = inhibition” value was -22%.
Same read-out and setting: as for `CC(NC(=O)c1ccc(S(=O)(=O)NCc2ccco2)cc1)c1ccc(F)cc1` (configuration not stated), the figure is -8.65%.
Consider `O=S1(=O)C=C(Sc2nc3cc(Cl)ccc3o2)c2ccccc21`, for which the Potency was 16.4 µM (active).
Regarding `COc1cc2c(cc1OC)C(c1ccc(OC)c(OC)c1OC)CC(=O)N2` (configuration not stated), the Potency is 23.1 µM (active).
Take `COc1cccc(C2NC(=S)NC(C)=C2C(=O)c2ccccc2)c1OC` (configuration not stated): the Potency was 16.4 µM (active).
Take `Cc1ccc(Cl)cc1NC(=S)N/N=C/c1cccc2ccccc12`: the “activity change, negative = inhibition” value is 94.8%.
Turning to `CNC(=S)N/N=C(\C)c1ccc(Cl)s1`, the “activity change, negative = inhibition” value was -14.9%.
Turning to `O=C(Cc1ccc(-n2c(=O)c3ccccc3n(Cc3ccccc3Cl)c2=O)cc1)NCC1CCCO1` (configuration not stated), the Potency was 2.59 µM (active).
For `COc1ccc(C2=Nn3c(nnc3-c3ccccn3)SC2)cc1OC`, the “activity change, negative = inhibition” value is 23.8%.
Regarding `Cc1cccc(NC(=S)NNC(=O)CCn2cc(C)cn2)c1`, the “activity change, negative = inhibition” value is -3.27%.
Take `COc1ccc(NC(=O)/C(C#N)=C\c2cc(C)n(-c3ccc4c(c3)OCO4)c2C)cc1`: the Potency was 2.31 µM (active).
As to `N#Cc1c(NC(=O)/C=C/c2ccco2)sc2c1CCCC2`, the Potency was 1.3 µM (active).
Regarding `COc1cc(OC)cc(C(=O)N2CC(=O)Nc3ccccc32)c1`, the Potency was 14.6 µM (active).
Consider `C/C(=N\NC(=S)NCCc1ccccc1)c1cccc(Br)c1`, for which the “activity change, negative = inhibition” value was 4.84%.
Same read-out and setting: as for `CCN1C(=O)c2cccc3c(S(=O)(=O)Nc4ccccc4O)ccc1c23`, the figure is 94.3%.
